# Assay outcomes deposited in PubChem BioAssay by National Center for Advancing Translational Sciences (NCATS).
# Shown are actives, neighbours in structure and some others; about 11% of the full set was active somewhere.
# hNpr1 antagonist: human Npr1 receptor antagonism. P16066. HEK293 hNpr1 GloSensor cGMP, ANP-stimulated luminescence. Potency, µM (titrated, usually from 46.3 µM), for inactives: at the highest dose activity change, negative = inhibition, usual class: inhibitors. 76,000 tested, 1.6% active. AID 1347048; calls by dose curve; also: % is scaled to controls: 0 for no effect and ±100 for the full control effect; nearly all actives have a fitted effect of over 60% in size
# Target sequence (P16066 whole entry, looked up): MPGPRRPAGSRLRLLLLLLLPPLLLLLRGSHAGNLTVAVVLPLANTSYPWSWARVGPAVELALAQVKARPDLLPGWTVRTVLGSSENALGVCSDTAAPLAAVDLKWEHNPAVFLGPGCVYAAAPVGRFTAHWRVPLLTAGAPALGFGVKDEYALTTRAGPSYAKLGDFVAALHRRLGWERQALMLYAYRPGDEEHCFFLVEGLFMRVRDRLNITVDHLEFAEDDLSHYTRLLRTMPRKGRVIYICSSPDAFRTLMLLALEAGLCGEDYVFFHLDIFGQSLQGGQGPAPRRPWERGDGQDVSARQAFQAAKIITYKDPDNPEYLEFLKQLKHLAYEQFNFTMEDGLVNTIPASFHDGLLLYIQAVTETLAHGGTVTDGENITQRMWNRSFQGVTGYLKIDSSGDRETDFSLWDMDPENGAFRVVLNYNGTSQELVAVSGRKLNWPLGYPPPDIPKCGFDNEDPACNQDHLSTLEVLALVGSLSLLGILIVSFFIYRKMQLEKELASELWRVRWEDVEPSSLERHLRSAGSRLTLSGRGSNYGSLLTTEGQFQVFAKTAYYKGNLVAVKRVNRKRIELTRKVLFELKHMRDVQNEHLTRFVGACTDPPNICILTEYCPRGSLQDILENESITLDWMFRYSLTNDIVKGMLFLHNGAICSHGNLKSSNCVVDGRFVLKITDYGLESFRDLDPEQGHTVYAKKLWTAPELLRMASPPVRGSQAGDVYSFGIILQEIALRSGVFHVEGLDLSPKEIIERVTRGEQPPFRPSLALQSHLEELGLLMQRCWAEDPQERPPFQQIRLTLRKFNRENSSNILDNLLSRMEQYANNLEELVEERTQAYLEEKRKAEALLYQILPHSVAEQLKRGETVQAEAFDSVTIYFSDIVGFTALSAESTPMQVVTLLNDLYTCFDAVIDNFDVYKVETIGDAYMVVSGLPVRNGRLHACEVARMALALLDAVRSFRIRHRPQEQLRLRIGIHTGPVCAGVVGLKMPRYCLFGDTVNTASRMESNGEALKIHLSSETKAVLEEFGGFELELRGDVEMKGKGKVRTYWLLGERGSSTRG
#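 HEK293 cells stably expressing human Npr1 and cGMP GloSensor pGS-40F, loaded 2 h with 2% GloSensor reagent, given compound 30 min at room temperature. Luminescence read before and 20 min after 0.1 nM hNppA.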
# HEK cytotox: cytotoxic compounds in HEK 293 cells. HEK 293 viability, ATP luminescence (CellTiter-Glo), 48-72 h. Potency, µM (top dose mostly 115 µM), for the others: top-dose activity change, negative = cytotoxicity, usual class: inhibitors. 94,000 tested, 6.6% active. AID 1345083; also: % is scaled to controls: 0 for no effect and ±100 for the full control effect; nearly all actives have a fitted effect of over 60% in size
#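 Read-out: CellTiter-Glo ATP luminescence. Cells: HEK 293, 250 cells/well. Exposure: 48 or 72 hr, 37 degree Celsius.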
# NIH3T3 tox: NIH 3T3 cell cytotoxicity; NIH 3T3 viability, CellTiter-Glo ATP luminescence, 48-72 h; Potency, µM (top dose mostly 96.7 µM), for the others: at the highest dose activity change, negative = cytotoxicity, hits mostly inhibitors; 94,000 tested, 4.3% active; also: % is scaled to controls: 0 for no effect and ±100 for the full control effect; nearly all actives have a fitted effect of over 55% in size
#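 Mouse fibroblast NIH 3T3 cells, 400 per well, received compound via pintool and were incubated for 48 or 72 hr prior to CellTiter-Glo ATP luminescence measurement.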
# FLuc inh-1: inhibitors of firefly (Photinus pyralis) luciferase; P08659; purified P. pyralis luciferase, luminescence, biochemical; Potency, µM (top dose mostly 115 µM), most hits filed as inhibitors; 76,000 tested, 2.5% active; also: % is scaled to controls: 0 for no effect and ±100 for the full control effect; nearly all actives have a fitted effect of over 65% in size
#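 Biochemical qHTS: compound (6-point titration) added to 10uM D-luciferin plus 10uM ATP in Tris acetate pH 7.5 buffer with Mg, Tween-20 and BSA, then purified enzyme at 10nM; light output imaged.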
# FLuc SDR -ATP: binders stabilizing firefly luciferase, without ATP; 1,300 tested, 7.8% active; AID 1963318; Potency, µM (top dose mostly 32.7 µM), for the others: at the top dose activation (signal gain), hits mostly activators; Purified FLuc-C-HiBiT, Nano-Glo HiBiT luminescence, no ATP; shares compounds with FLuc inh-1; also: nearly all actives have a fitted effect of over 55% in size
# FLuc SDR ATP: stabilizes firefly luciferase with ATP present. shares compounds with FLuc inh-1. purified FLuc-C-HiBiT + ATP, HiBiT complementation luminescence. Potency, µM (top dose mostly 32.7 µM), without a hit: at the highest dose activation (gain of signal), actives largely listed as activators. 1,300 tested, 8.7% active;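 also: signal reports ligand binding via conformational change of the enzyme rather than luciferase catalysis; % of control where 0% means no effect; nearly all actives have a fitted effect of over 55% in size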
# FLuc inh-2: inhibitors of firefly luciferase enzymatic activity. shares compounds with FLuc inh-1. purified FLuc-C-HiBiT enzyme, luciferin luminescence. Potency, µM (titrated, usually from 32.7 µM), inactives show at the highest dose activity change, negative = inhibition, usual class: inhibitors. 1,300 tested, 42% active; also: % is scaled to controls: 0 for no effect and ±100 for the full control effect; nearly all actives have a fitted effect of over 70% in size
# * marks the source's active call; other numbers are inactive results; i = inactive; ? = inconclusive; . = no result shown; [ ] = remark or other dose. Unless noted, calls follow the shape of the dose curve; as a rule, active = well fitted curve in the direction sought with a large enough effect; inconclusive = small, poorly fitted or top-dose-only effect, or another doubt; inactive = no such curve, though single readings can be large; an effect the other way counts as inactive or inconclusive. Potency is read from the fitted curve at half-maximal effect.
SMILES,hNpr1 antagonist,HEK cytotox,NIH3T3 tox,FLuc inh-1,FLuc SDR -ATP,FLuc SDR ATP,FLuc inh-2
O=C(CNC(=O)c1ccc(-c2cccc(C(F)(F)F)c2)cc1)NCCCc1ccccc1,.,-16%,-12%,.,.,.,.
CCOc1ccc(/C=C/c2nc3ccccc3n2S(=O)(=O)c2cccc(Cl)c2)cc1,.,.,.,.,3.1µM*,?,0.39µM*
Cc1oc2ccn(Cc3ccc(F)cc3)c(=O)c2c1C(=O)NC1CC1,?,?,?,i,.,.,.
O=C(NCC(F)(F)F)C1CCN(Cc2ccccc2-c2ccccc2F)CC1,.,-17%,-22%,.,.,.,.
Cc1ccc(NC(=O)CC2CCCN(c3cnn(CC4CC4)c(=O)c3)C2)cc1 (centres undefined),3%,-30%,?,i,.,.,.
Oc1cc(-c2nc3ccccc3s2)cc2c1OCCN(Cc1ncccn1)C2,3%,?,-37%,?,13%,11%,-15%
COCCn1c(=O)c(C(=O)NCc2ccc(OC)c(OC)c2)nc2cccnc21,.,i,-19%,.,.,.,.
CCOC(=O)N1CCc2c(sc(NCc3sccc3C)c2C(=O)Nc2ccc(OC)cc2OC)C1,.,.,.,.,8%,?,5µM*
O=C(O)Cn1ccc2cc(OCCc3cccc(-c4ccccc4)c3)cnc21,-15%[70.6 µM],?,-34%[138 µM],i,.,.,.
Cc1ccc(CN2CC3(Cc4ccccc4NC3=O)C2)cc1,.,?,-2%[138 µM],.,.,.,.
COCCCNC(=O)c1nc2sccn2c1-c1ccncc1,.,-1%,-7%,.,.,.,.
O=C1c2cnc(-c3cccc(CO)c3)nc2OCCN1c1ccccc1,?,40µM*,40µM*,3.2µM*,20µM*,?,11µM*
CCOCCn1c(=O)[nH]c2cc(C(=O)NCc3ccc(F)c(F)c3)ccc21,0%,-12%,-8%,i,.,.,.
Cc1ccc(-c2cc3c(=O)n(CCNC(=O)c4cccc(Cl)c4)ccn3n2)c(C)c1,?,?,?,1.6µM*,28%,?,3.9µM*
O=C1Nc2ccc(-c3ccc(Cl)cc3)cc2C(=O)N2CCN(C(=O)c3cccs3)C[C@H]12,1%,-27%,?,i,.,.,.
Cc1cc(-c2nc3cc(F)ccc3s2)ccc1NC(=O)[C@@H](N)CCCCN,.,.,.,.,30%,?,2.5µM*
O=C(O)C1(CCc2ccccc2)CCCN(c2ncnc3nc[nH]c23)C1 (centres undefined),2%,-13%,3%,i,14%,10%,1%
NC(=O)COc1ccc(C(=O)N[C@@H]2CN(Cc3ccccn3)CCC[C@H]2O)cc1,4%[70.6 µM],?,?,i,.,.,.
CCOC(=O)C1(C)C=C(Nc2cccc(C(=O)O)c2)C(=O)N1c1ccccc1 (centres undefined),.,.,.,.,10%,?,?
COc1ccccc1NC(=O)CN1C(=O)CC(c2ccc(C)c(C)c2)=Nc2ccccc21,.,.,.,.,19%,15%,?
COc1cccc(C(=O)Nc2ccc(-c3nc4ccc(C)cc4s3)cc2)c1OC,.,.,.,.,15%,10%,-4%
Cc1cc(=O)n(CC(=O)NCc2ccccc2Br)c(N(C)Cc2ccccc2)n1,-14%,?,?,i,.,.,.
O=C(c1ccc(F)cc1)N1CCC2(CC1)Cc1ccccc1NC2=O,-1%[70.6 µM],-47%[172 µM],-15%[138 µM],i,.,.,.
O=C(NCC(F)(F)F)C1CCCN1C(=O)c1cccc(-c2ccccn2)c1 (centres undefined),.,1%,-24%,.,.,.,.
Nc1ncnc2c1ncn2[C@H]1O[C@H](CO)[C@@H](O)[C@@H]1O,.,.,.,.,11%,10%,2%
SMILES,hNpr1 antagonist,HEK cytotox,NIH3T3 tox,FLuc inh-1,FLuc SDR -ATP,FLuc SDR ATP,FLuc inh-2
Cc1ccc(NC(=O)c2ccc3oc(-c4ccncc4)nc3c2)cc1,.,?,-14%[138 µM],.,.,.,.
O=C(COC(=O)c1cc(-c2cccs2)nc2ccccc12)c1ccc(Br)cc1,.,.,.,.,14%,8%,-18%
O=C(CN1C(=O)NC(c2ccc(Cl)cc2)C2=C1COC2=O)Nc1ccccc1 (centres undefined),-15%,?,?,i,.,.,.
O=C(Nc1ccc2c(c1)OCCO2)c1nn(CC2CC2)c2c1CNCC2,.,-6%,-28%,.,.,.,.
Cc1ccc(-c2cc3c(=O)n(CCNC(=O)c4cccc5[nH]ccc45)ccn3n2)cc1C,-15%,35µM*,32µM*,5.6µM*,23%,15%,7.9µM*
Cc1ccc2c(ccn2CCNC(=O)C[C@H]2NC(=O)c3ccccc3NC2=O)c1,1%,8%,i,i,.,.,.
COc1ccc(C)cc1NC(=O)c1ccc2c(Cl)c3c(nc2c1)CCC3,.,.,.,.,23%,16%,?
CC(C)(CC(=O)O)CC(=O)N1Cc2[nH]cnc2C[C@H]1c1nc(Cc2ccccc2)no1,14%[70.6 µM],1%[172 µM],0%[174 µM],i,8%[49.3 µM],7%[49.3 µM],-2%[49.3 µM]
